According to PubChem BioAssay AID1159580 (chemical genetic matrix, 2015):
Several values for one entry are separate records, joined by “and”; a condition that tells them apart may be missing. Equal entries are not always repeated. The campaign covered roughly 5,500 compounds. About 2,000 (36%) were called active. Roughly 18% stayed inconclusive and do not appear here. Rule as the data show it: active = normalized growth mostly below about 0.91 (no sharp cut-off); inconclusive = no clear call, values can overlap the other calls; inactive = mostly above about 0.92. This is one part of the list.

Assay: chemical genetic growth profiling, strain panel (AID 1159580);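 also: tested at 20 µM; growth read once vehicle control cultures reached saturation at 30 °C; 1 = growth at the plate median or of vehicle wells; lower values mean less growth of the strain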
Details: growth OD

Measured: normalized growth

CC[C@H]1OC(=O)[C@H](C)[C@@H](O[C@H]2C[C@@](C)(OC)[C@@H](O)[C@H](C)O2)[C@H](C)[C@@H](O[C@@H]2O[C@H](C)C[C@H](N(C)C)[C@H]2O)[C@](C)(O)C[C@@H](C)CN(C)[C@H](C)[C@@H](O)[C@]1(C)O
inactive: S. cerevisiae deletion strains, locus YAL013W, strain DEP1, active compounds read low 0.993 | S. cerevisiae deletion strains, locus YBR021W, strain FUR4, active compounds read low 0.96 | S. cerevisiae deletion strains, locus YBR229C, strain ROT2, active compounds read low 0.988 | S. cerevisiae deletion strains, locus YCL029C, strain bik1, active compounds read low 0.962 | S. cerevisiae deletion strains, locus YDL035C, strain GPR1, active compounds read low 0.969 | S. cerevisiae deletion strains, locus YDL074C, strain BRE1, active compounds read low 1.01 | S. cerevisiae deletion strains, locus YDL101C, strain DUN1, active compounds read low 0.987 | S. cerevisiae deletion strains, locus YDL134C, strain PPH21, active compounds read low 0.993 | S. cerevisiae deletion strains, locus YDL185W, strain tfp1, active compounds read low 0.962 | S. cerevisiae deletion strains, locus YDL192W, strain arf1, active compounds read low 0.96 | S. cerevisiae deletion strains, locus YDR101C, strain arx1, active compounds read low 0.972 | S. cerevisiae deletion strains, locus YDR150W, strain NUM1, active compounds read low 1 | S. cerevisiae deletion strains, locus YDR162C, strain NBP2, active compounds read low 1.01 | S. cerevisiae deletion strains, locus YDR318W, strain mcm21, active compounds read low 0.948 | S. cerevisiae deletion strains, locus YDR388W, active compounds read low 0.978 | S. cerevisiae deletion strains, locus YDR502C, strain sam2, active compounds read low 0.984 | S. cerevisiae deletion strains, locus YEL061C, strain CIN8, active compounds read low 0.996 | S. cerevisiae deletion strains, locus YER110C, active compounds read low 0.972 | S. cerevisiae deletion strains, locus YER155C, strain BEM2, active compounds read low 0.991 | S. cerevisiae deletion strains, locus YER167W, strain BCK2, active compounds read low 0.964 | S. cerevisiae deletion strains, locus YGL078C, strain dbp3, active compounds read low 0.979 | S. cerevisiae deletion strains, locus YGL086W, strain mad1, active compounds read low 0.951 | S. cerevisiae deletion strains, locus YGL248W, strain PDE1, active compounds read low 0.992 | S. cerevisiae deletion strains, locus YGR078C, strain PAC10, active compounds read low 1.02 | S. cerevisiae deletion strains, locus YGR135W, strain pre9, active compounds read low 0.986 | S. cerevisiae deletion strains, locus YGR229C, strain SMI1, active compounds read low 0.988 | S. cerevisiae deletion strains, locus YGR252W, strain gcn5, active compounds read low 0.876 | S. cerevisiae deletion strains, locus YHR030C, strain SLT2, active compounds read low 0.988 and 0.962 | S. cerevisiae deletion strains, locus YHR079C, strain IRE1 (second series), active compounds read low 0.965 | S. cerevisiae deletion strains, locus YHR079C, strain IRE1, active compounds read low 0.965 | S. cerevisiae deletion strains, locus YHR094C, strain hxt1, active compounds read low 0.969 | S. cerevisiae deletion strains, locus YHR129C, strain ARP1, active compounds read low 0.996 | S. cerevisiae deletion strains, locus YHR200W, strain rpn10, active compounds read low 0.977 | S. cerevisiae deletion strains, locus YIL066C, strain RNR3, active compounds read low 0.987 | S. cerevisiae deletion strains, locus YIL073C, strain SPO22, active compounds read low 0.895 | S. cerevisiae deletion strains, locus YIL125W, strain kgd1, active compounds read low 0.983 | S. cerevisiae deletion strains, locus YIR030C, strain dcg1, active compounds read low 0.975 | S. cerevisiae deletion strains, locus YJL095W, strain BCK1, active compounds read low 1.03 and 0.999 | S. cerevisiae deletion strains, locus YJL134W, strain LCB3, active compounds read low 0.992 | S. cerevisiae deletion strains, locus YJL168C, strain set2, active compounds read low 0.979 | S. cerevisiae deletion strains, locus YJL187C, strain SWE1 (second series), active compounds read low 0.993 | S. cerevisiae deletion strains, locus YJR043C, strain POL32, active compounds read low 0.966 | S. cerevisiae deletion strains, locus YJR066W, strain TOR1, active compounds read low 0.956 | S. cerevisiae deletion strains, locus YJR075W, strain HOC1, active compounds read low 1 | S. cerevisiae deletion strains, locus YKL009W, strain mrt4, active compounds read low 0.992 | S. cerevisiae deletion strains, locus YKL068W, active compounds read low 0.995 | S. cerevisiae deletion strains, locus YKL085W, strain MDH1 (second series), active compounds read low 0.974 | S. cerevisiae deletion strains, locus YKL085W, strain MDH1, active compounds read low 0.974 | S. cerevisiae deletion strains, locus YKL190W, strain CNB1, active compounds read low 0.996 | S. cerevisiae deletion strains, locus YKR001C, strain vps1, active compounds read low 0.961 | S. cerevisiae deletion strains, locus YLR039C, strain RIC1, active compounds read low 0.965 | S. cerevisiae deletion strains, locus YLR058C, strain SHM2, active compounds read low 0.992 | S. cerevisiae deletion strains, locus YLR102C, strain apc9, active compounds read low 0.976 | S. cerevisiae deletion strains, locus YLR113W, strain HOG1, active compounds read low 0.986 | S. cerevisiae deletion strains, locus YLR262C, strain YPT6, active compounds read low 0.999 | S. cerevisiae deletion strains, locus YLR268W, strain sec22, active compounds read low 0.994 | S. cerevisiae deletion strains, locus YLR330W, strain CHS5, active compounds read low 0.991 | S. cerevisiae deletion strains, locus YLR342W, strain FKS1 (second series), active compounds read low 0.963 | S. cerevisiae deletion strains, locus YLR371W, strain rom2, active compounds read low 0.964 | S. cerevisiae deletion strains, locus YLR418C, strain cdc73, active compounds read low 1.03 | S. cerevisiae deletion strains, locus YML016C, strain PPZ1, active compounds read low 0.991 | S. cerevisiae deletion strains, locus YML032C, strain rad52, active compounds read low 0.942 | S. cerevisiae deletion strains, locus YML124C, strain tub3, active compounds read low 0.984 | S. cerevisiae deletion strains, locus YMR078C, strain ctf18, active compounds read low 0.964 | S. cerevisiae deletion strains, locus YMR223W, strain ubp8, active compounds read low 0.949 | S. cerevisiae deletion strains, locus YMR263W, strain SAP30, active compounds read low 1 | S. cerevisiae deletion strains, locus YMR307W, strain GAS1, active compounds read low 0.788 | S. cerevisiae deletion strains, locus YNL067W, strain RPL9B, active compounds read low 1.01 | S. cerevisiae deletion strains, locus YNL128W, strain TEP1, active compounds read low 1 | S. cerevisiae deletion strains, locus YNL153C, strain GIM3, active compounds read low 1.03 | S. cerevisiae deletion strains, locus YNL183C, strain NPR1, active compounds read low 0.92 | S. cerevisiae deletion strains, locus YNL233W, strain BNI4, active compounds read low 1.01 | S. cerevisiae deletion strains, locus YNL250W, strain rad50, active compounds read low 0.978 | S. cerevisiae deletion strains, locus YNL271C, strain bni1, active compounds read low 0.976 | S. cerevisiae deletion strains, locus YNL298W, strain CLA4, active compounds read low 0.972 | S. cerevisiae deletion strains, locus YNL307C, strain MCK1, active compounds read low 0.945 | S. cerevisiae deletion strains, locus YNL322C, strain KRE1, active compounds read low 0.995 | S. cerevisiae deletion strains, locus YNR052C, strain pop2, active compounds read low 0.957 | S. cerevisiae deletion strains, locus YOL006C, strain TOP1, active compounds read low 0.951 | S. cerevisiae deletion strains, locus YOL012C, strain htz1 1.44 | S. cerevisiae deletion strains, locus YOL147C, strain pex11, active compounds read low 0.981 | S. cerevisiae deletion strains, locus YOR061W, strain CKA2, active compounds read low 0.972 | S. cerevisiae deletion strains, locus YOR069W, strain VPS5, active compounds read low 0.989 | S. cerevisiae deletion strains, locus YOR136W, strain idh2, active compounds read low 0.969 | S. cerevisiae deletion strains, locus YOR144C, strain elg1, active compounds read low 0.976 | S. cerevisiae deletion strains, locus YOR184W, strain ser1, active compounds read low 0.973 | S. cerevisiae deletion strains, locus YOR231W, strain MKK1, active compounds read low 0.968 | S. cerevisiae deletion strains, locus YOR316C, strain cot1, active compounds read low 0.978 | S. cerevisiae deletion strains, locus YPL055C, strain LGE1, active compounds read low 1.01 | S. cerevisiae deletion strains, locus YPL241C, strain CIN2, active compounds read low 0.994 | S. cerevisiae deletion strains, locus YPL256C, strain CLN2, active compounds read low 0.963 | S. cerevisiae deletion strains, locus YPR119W, strain clb2, active compounds read low 0.981 | S. cerevisiae deletion strains, locus YPR141C, strain kar3, active compounds read low 0.98 | S. cerevisiae deletion strains, locus YPR163C, strain tif3, active compounds read low 0.974 | S. cerevisiae deletion strains, locus YPR167C, strain met16, active compounds read low 0.984 | S. cerevisiae deletion strains, strain wtn01, active compounds read low 0.978 | S. cerevisiae strains, strain wild type, active compounds read low 0.982
